# Sampled rows, rich in hits. Any-hit rate of the full collection: about 1.9%.
# ClpP mod – qHTS Assay for Activators of ClpP | purified B. subtilis ClpP, FRET peptide cleavage, 20 min | 340,000 compounds, 1.9% hits | ATP-dependent Clp protease proteolytic subunit (Bacillus subtilis (strain 168)), P80244 | Potency, µM (top dose mostly 57.5 µM), for inactives: at the highest dose activity change, negative = active; active = well fitted falling curve with a large enough effect; inconclusive = small, poorly fitted or top-dose-only effect; inactive = no such curve, though single readings can be large or run the other way; note: potency is the fitted concentration of half-maximal effect; the source files actives as falling curves though it sought activators and does not explain the sign; nearly all actives have a fitted effect of over 65% in size
#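 Purified B. subtilis ClpP, 10 microg/mL final in Tris/HCl pH8 with KCl, BSA, glycerol and Tween-20, cleaved an Abz/nitrotyrosine-quenched decapeptide. Fluorescence (ex 320, em 430) was read at 0 and 20 min at room temperature. Delta was normalized to 5.8 microM ADEP and DMSO/no-enzyme controls.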
# Pin1 inhibitor – human Pin1 inhibition; Pin1 FP peptide displacement, HiFluor488, 10 min; 390,000 compounds, 0.009% hits; Potency, µM (top dose mostly 115 µM), for inactives: at the top dose activity, negative = inhibition, most hits filed as inhibitors; active = well fitted inhibition curve with a large enough effect in the polarisation, with a control signal flat, not every such curve was filed as active; inconclusive = small, poorly fitted or top-dose-only effect, or effect the other way, or a change in a side signal; inactive = no such curve, though single readings can be large or run the other way; the % refers to the polarisation; note: potency is the fitted concentration of half-maximal effect; % is set by controls: 0 for no effect and ±100 for the full control effect
# Target sequence (Q13526 whole entry, looked up): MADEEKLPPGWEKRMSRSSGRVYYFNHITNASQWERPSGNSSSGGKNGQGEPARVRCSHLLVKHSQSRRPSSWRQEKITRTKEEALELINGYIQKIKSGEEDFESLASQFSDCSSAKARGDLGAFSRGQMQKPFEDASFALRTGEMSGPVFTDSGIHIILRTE
# Integrin act MD – integrin-mediated muscular dystrophy alleviation activation | alpha7betagal myoblasts, beta-gal FDG fluorescence, 48 h | Potency, µM (titrated, usually from 38.3 µM), for the others: at the highest dose activation, most hits filed as activators | 350,000 compounds, 0.064% hits | AID 624291;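 note: potency is the fitted concentration of half-maximal effect; 100% = response of the positive control SU9516; nearly all actives have a fitted effect of over 60% in size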
#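 alpha7betagal+/- myoblasts (passage 13, 250/well) treated 48 h at 37C with compounds at 1:260 dilution of DMSO stock. Lysed, then beta-galactosidase activity read as FDG fluorescence (ex 480/em 540) after 30 min, with pre-read for autofluorescence.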
# PKM2 activator – increases activity of human pyruvate kinase M2; Potency, µM (series often up to 57.5 µM), without a hit: top-dose activation, actives largely listed as activators; P14618; AID 1631; 260,000 compounds, 0.34% hits; purified PKM2, Kinase-Glo ATP luminescence, activation; response scale: 0% is enzyme alone, no compound; note: potency is the fitted concentration of half-maximal effect; % is set by controls: 0 for no effect and ±100 for the full control effect; nearly all actives have a fitted effect of over 55% in size
# Target sequence (P14618 whole entry, looked up): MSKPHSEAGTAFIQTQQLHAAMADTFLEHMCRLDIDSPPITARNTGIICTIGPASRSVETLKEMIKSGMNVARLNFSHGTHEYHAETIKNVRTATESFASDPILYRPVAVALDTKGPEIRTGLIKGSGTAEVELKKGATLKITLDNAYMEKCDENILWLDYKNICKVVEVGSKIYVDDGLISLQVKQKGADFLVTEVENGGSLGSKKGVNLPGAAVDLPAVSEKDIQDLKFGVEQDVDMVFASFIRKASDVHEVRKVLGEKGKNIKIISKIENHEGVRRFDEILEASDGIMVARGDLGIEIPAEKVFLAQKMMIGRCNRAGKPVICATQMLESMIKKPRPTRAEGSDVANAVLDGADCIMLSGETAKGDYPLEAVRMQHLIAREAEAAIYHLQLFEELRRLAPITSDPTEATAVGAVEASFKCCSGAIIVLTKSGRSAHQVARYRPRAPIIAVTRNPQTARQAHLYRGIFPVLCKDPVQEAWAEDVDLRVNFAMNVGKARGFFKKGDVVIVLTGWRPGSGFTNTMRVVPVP
#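 hPK-M2, >95% pure; 0.1 mM ADP / 0.5 mM PEP final; imidazole pH7.2 buffer w/ 7 mM MgCl2, 50 mM KCl; 1 h RT; Kinase-Glo lum. Intermediate enzyme activity for dual inhibitor/activator qHTS.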
# USP2a block – USP2a (human) protease inhibition | USP2 core, Ub-CHOP2 coupled fluorogenic reporter, 485/531 | 330,000 compounds, 0.01% hits | Potency, µM (doses to about 38.3 µM), for the others: at the highest dose activity change, negative = inhibition, most hits filed as inhibitors;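 note: potency is the fitted concentration of half-maximal effect; plate controls were DMSO wells for no effect and full inhibition by NEM control for full effect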
#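 Cell-free coupled assay: 10nM USP2 core preincubated 30min RT with compound in Tris-HCl pH 8.0/CaCl2/CHAPS buffer, then 25nM Ub-CHOP2 and 25nM reporter substrate; fluorescence (Ex 485/Em 531) read after 60min RT, normalized to NEM inhibition, concentration-response curves fitted.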
# IL-2 act – activators of IL-2. IL-2 activation reporter assay, cell-based qHTS; stimulated with anti-CD3/CD4/CD28 beads; in transgenic mouse T cells. activation, % (series mostly up to about 46 µM). 360,000 compounds, 0.065% hits. AID 652025; in the data active = activation above about 50%; inconclusive = mostly about 30% to 49%; note: 0% is about no effect
#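 Using fluorescent plate cytometry, EGFP and DsRed are detected in transgenic mouse T cells stimulated 18 h at 37 degrees C with antibody-coated beads after 60 min compound pretreatment.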
# An asterisk follows results filed as active; ? = inconclusive; . = no result shown; [ ] = another dose, or the depositor's remark. Unless noted, calls come from the whole dose curve; as a rule, active = well fitted curve in the direction sought with a large enough effect; inconclusive = small, poorly fitted or top-dose-only effect, or another doubt; inactive = no such curve, though single readings can be large; an effect the other way counts as inactive or inconclusive.
SMILES,ClpP mod,Pin1 inhibitor,Integrin act MD,PKM2 activator,USP2a block,IL-2 act
CCOC(=O)c1c(-c2ccccc2)oc2ccc(OCC(O)CNCCN(C)C)cc12 (stereo unspecified),35.5µM*,-5.1%,-27.2%,.,0.2%,-3.4
C#CCOCCOCCOCCNc1nc(N2CCN(C(=O)CCCCCCCCCCNC(=O)[C@H]([C@@H](C)CC)n3cc(CCCCCN)nn3)CC2)nc(N2CCN(C(=O)CCCCCCCCCCNC(=O)[C@H](CCCCN)n3cc(CCCC(=O)O)nn3)CC2)n1,-21.0%,5.0%,-16.7%,.,10µM*,-0.2
O=C(c1cccc(F)c1)N1CCN(c2cccc(Cl)c2)CC1,28.2µM*,-0.6%,21.6%,-1.3%,0.9%,0.3
COCCNc1nc2ccccc2nc1NS(=O)(=O)c1ccc(C)cc1C,28.2µM*,0.0%,29.4%,3.3%,3.4%,2.0
CCC(=O)Nc1nc(-c2ccc3c(c2)OCCO3)cs1,2.7%,8.0%,11.2%,-2.4%,-1.2%,-2.2
CCCSc1nc(N)c2c3c(sc2n1)CN(C)CC3,?,18.1%,1.7%,2.0%,-2.1%,0.4
O=C(CCc1nc2ccccc2s1)N1CCN(S(=O)(=O)c2cccs2)CC1,-1.1%,4.7%,-11.8%,?,-6.4%,-2.2
N#CN1CCC(N[S+](=O)([O-])c2cccc(F)c2)CC1,.,-2.7%,.,.,.,.
Nc1ccc2c(c1)C(=O)N(c1ccc3ccccc3c1)C2=O,-3.8%,-1.0%,.,.,.,.
O=C(Nc1cccc(-c2cc3ccccc3oc2=O)c1)c1ccc(Br)o1,35.5µM*,39.7%,3.2%,1.7%,-1.2%,-0.3
Cn1c(=O)oc2cc(S(=O)(=O)Nc3ccc(O)cc3)ccc21,1.7%,-0.7%,0.6%,8.91µM*,0.5%,-0.3
CCOC(=O)N1CCN(C(=O)COc2ccc3c(c2)C(=O)CC2(CCN(C(C)=O)CC2)O3)CC1,15.8µM*,-9.9%,-1.5%,-5.0%,-1.1%,-0.1
Oc1ccc(COC2CCN(Cc3ccccc3)C2)c2cccnc12 (stereo unspecified),.,.,.,.,3.6%,.
CCOC(=O)c1ccc(NC(=O)c2c(NCc3cccs3)sc3c2CCCCC3)cc1,-1.0%,?,.,.,.,.
CCNC(=O)/C(=C\C=C\c1ccccc1)NC(=O)c1ccc(Br)o1,3.16µM*,10.2%,-11.3%,-2.3%,1.7%,-1.2
CCOc1ccc2[nH]c(=O)c(CN(CCO)Cc3nnnn3CCc3ccccc3)cc2c1,31.6µM*,-8.4%,-4.9%,4.8%,1.1%,-1.5
COC(=O)Cn1c(C)c(/C=C/c2cc[n+](C)cc2)c2ccccc21,0.8%,?,11.7%,6.6%[11.5 µM],18.0%,222.4*
C#CCOCCOCCOCCNc1nc(N2CCN(C(=O)CCCCCCCCCCNC(=O)[C@H]([C@@H](C)CC)n3cc(CCCCCN)nn3)CC2)nc(N2CCN(C(=O)CCCCCCCCCCNC(=O)[C@@H]([C@H](C)CC)n3cc(CCCCCN)nn3)CC2)n1,.,.,.,.,5.01µM*,.
COc1cc2nc(NC3CCN(C)CC3)nc(N3CCCN(C)CC3)c2cc1OC,3.8%,.,.,.,.,.
COc1ccc(C2C3=C(N=CN(CCN4CCOCC4)C3N)Oc3ccccc32)cc1OC (stereo unspecified),.,2.4%,.,.,.,.
COc1ccc(-c2c(C3C4C=CCC(C)C4C(=O)N3Cc3ccccc3)ccc3ccccc23)cc1 (stereo unspecified),.,0.2%,.,.,.,.
CCCCc1nc2ccccc2c(N)c1CCC (tested in a mixture with another compound),?,-9.3%,11.2µM*,-22.6%,1.5%,-6.0
CNC(=O)/C(=C\c1cccc(Oc2ccccc2)c1)NC(=O)c1ccccc1,-1.6%,1.9%,11.2µM*,7.5%,9.5%,1.4
CN(C)S(=O)(=O)c1ccc(C(=O)Nc2ccc3c(c2)CCC3)cc1,-0.8%,-6.4%,-16.6%,.,-2.1%,0.6
CNc1c(Cl)cc(/C=C2\C=Cc3ccccc32)cc1Cl,-2.2%,.,.,.,.,.
SMILES,ClpP mod,Pin1 inhibitor,Integrin act MD,PKM2 activator,USP2a block,IL-2 act
CCCCc1nc(Cl)c(C#N)c2c1CCCC2,0.9%,-0.6%,4.7%,3.1%,-1.1%,-0.5
O=C(C[N+]1(CC(O)c2ccccc2)CCCCC1)c1ccccc1 (stereo unspecified),-2.4%,.,.,.,.,.
CC(CCc1ccccn1)C(=O)c1ccccc1 (stereo unspecified),3.2%,14.5%,0.2%,.,.,3.9
Cc1ccc(CN(C)C(=O)c2ccccc2Oc2ccccc2)o1,-1.5%,-0.1%,-43.6%,28.2µM*,3.3%,-2.5
CC1=C(C(=O)OC2CCCCC2)C(c2ccco2)C2=C(CC(C)(C)CC2=O)N1 (stereo unspecified),31.6µM*,?,-2.1%,1.3%,-0.3%,-0.7
COC(=O)c1cc(NS(=O)(=O)c2ccc(NCc3cccnc3)c([N+](=O)[O-])c2)cc(C(=O)OC)c1,28.2µM*,5.9%,-20.4%,20.2%,0.5%,-0.1
Cc1cc(N2CCCCC2)nc2ccc(NC(=O)CCC(=O)NCCC(C)C)cc12,15.8µM*,-6.7%,-30.3%,-4.5%,-4.6%,-2.2
Cc1cc(/C=C/c2ccnc3ccccc23)ccc1N,-3.2%,.,.,.,.,.
CNCc1nc(-c2ccc[nH]2)c2cc(Cl)ccc2n1,-11.9%,.,.,.,.,.
COc1ccc(Cn2c(SCc3ccc(C(=O)NCc4ccccc4F)cc3)nc3cccnc32)cc1,31.6µM*,48.1%,.,.,.,.
OC(CN1CCCCC1)c1ccccc1 (stereo unspecified),-0.9%,.,.,.,.,.
COc1cccc(-c2cc(C(F)(F)F)nc(NCCc3ccccc3)n2)c1,28.2µM*,2.1%,.,.,.,.
CN1CCN(c2cccc(Nc3nn4c(=O)c5ccc(C(F)(F)F)cc5nc4s3)c2)CC1,.,2.8%,.,.,.,.
COCCCNC(=O)c1cnc2sc(N3CCCCC3)nn2c1=O,4.2%,-5.1%,.,.,.,.
Cc1ccc2cccc(O)c2n1,-0.7%,.,.,.,.,.
O=C(COC(=O)Cc1ccc(Br)cc1)NCC1CCCO1 (stereo unspecified),-3.4%,-3.0%,43.0%,.,-0.4%,-1.9
COCCn1c(=O)[nH]c2cc(C(=O)NCc3ccccc3)ccc2c1=O,14.1µM*,-1.0%,18.6%,7.9%,7.6%,-1.1
CCOc1ccc(S(=O)(=O)NCc2ccc(Cl)cc2)c2cccnc12,15.8µM*,-5.3%,-25.7%,0.3%,1.7%,0.3
NC(=S)Nc1nccc(-c2cccs2)n1,4.2%,9.8%,-23.1%,20.2%,2.6%,-0.8
C1=Cc2ccccc2/C1=C\c1cc[cH-]c1.[Fe+2].c1cc[cH-]c1,-2.5%,.,.,.,.,.
CCC(C)C(NC(N)=O)C(=O)Nc1ccc(C)c(Cl)c1 (stereo unspecified),28.2µM*,-9.2%,0.3%,-9.6%,0.4%,0.4

# From PubChem
